PubChem BioAssay (EPA / NIEHS)
Values joined by “and” are separate entries in the source; they are usually repeats but may differ in a detail not shown here. Identical values can stand only once. The source holds several records for some structures; these can differ, active in one and inactive in another. Active and inactive are the calls of the source. The calls were made as follows: active = hit-call score of the fitted dose curve at least 0.9, where 1 is the maximum; inactive = score below 0.9.

Columns and labels:
[1] = read-out: E-selectin (Homo sapiens) (UniProt P16581); assay: BSK_IMphg_ESelectin: BioMAP Diversity Plus: IMphg Assay for Eselectin Biomarker Activity (AID 2284291); details: primary human endothelial cells with macrophages
In short: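 Human venular endothelial cell–macrophage co-culture, E-selectin measured by ELISA 24 h after chemical dosing. Signal fitted in the positive direction against DMSO as negative control and baseline.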

[2] = BSK_IMphg_SRB: Viability Assessment in the BioMAP Diversity Plus: IMphg Assay (AID 2284292); details: primary human endothelial cells with macrophages;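 also: measured one day after compound addition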
In short: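 Human venular endothelial cells with macrophages, 24 h after chemical dosing; total protein by 0.1% SRB staining after 10% TCA fixation, read at 560 nm. Positive-direction fitting versus DMSO baseline.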

[3] = read-out: Macrophage colony-stimulating factor (MCSF), CSF1 (gene 1435); assay: BSK_IMphg_MCSF: BioMAP Diversity Plus: IMphg Assay for Macrophage colony-stimulating factor (MCSF) Biomarker Activity (AID 2284293); details: primary human endothelial cells with macrophages
In short: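 Co-culture of human venular endothelial cells and macrophages, 24 hours of chemical exposure. M-CSF quantified by ELISA, with parallel SRB total-protein staining for cytotoxicity; activity fitted relative to DMSO.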

[4] = read-out: Interleukin-10 (IL10), IL10 (gene 3586); assay: BSK_IMphg_IL10: BioMAP Diversity Plus: IMphg Assay for Interleukin-10 (IL10) Biomarker Activity (AID 2284294); details: primary human endothelial cells with macrophages
In short: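 Human venular endothelial cells cocultured with macrophages, dosed 24 h; IL-10 measured by ELISA, activity relative to DMSO. Cytotoxicity assessed in parallel cultures by sulforhodamine B total-protein staining.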

[5] = read-out: Thrombomodulin, THBD (gene 7056); assay: BSK_LPS_Thrombomodulin: BioMAP Diversity Plus: LPS Assay for Thrombomodulin Biomarker Activity (AID 2284296); details: primary human HUVEC with PBMC
In short: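 Human umbilical vein endothelial cells co-cultured with PBMC and stimulated with LPS; cell-surface thrombomodulin measured by ELISA 24 hours after compound. Gain or loss versus DMSO; cytotoxicity checked by SRB staining in parallel cultures.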

[6] = IUF_NPC2c_oligodendrocyte_migration_120hr: Leibniz Research Institute for Environmental Medicine (IUF) 120-hour Neural Progenitor Cell Migration Assay for Oligodendrocyte Migration (NPC2c) (AID 2284297);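 also: O4-positive oligodendrocyte migration distance divided by radial glia migration distance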
In short: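 Primary hNPC spheres migrating on extracellular matrix, exposed five days to a 7-point dilution series with solvent control. Oligodendrocyte migration was scored by high-content imaging of O4 immunostaining and expressed relative to radial glia distance.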

[7] = IUF_NPC2a_radial_glia_migration_72hr: Leibniz Research Institute for Environmental Medicine (IUF) 72-hour Neural Progenitor Cell Migration Assay for Radial Glia Migration (NPC2a) (AID 2284299)
Protocol: IUF_NPC2-5 is a cell-based, multiplexed assay that uses hNPC, a human primary neural progenitor cells, with measurements taken at 72 or 120 hours after chemical dosing in a 96-well plate. Human neural progenitor cells (hNPC) are generated from human fetal brain cortex at gestational week (GW) 16-19. In the neural progenitor cell migration and differentiation assay (NPC2-5), hNPCs grown as spheres are plated on an extracellular matrix and migrate and differentiate out of the sphere core. The processes radial glia migration, neuronal and oligodendrocyte migration as well as neuronal differentiation, neuronal morphology and oligodendrocyte differentiation are studied using automated phase contrast imaging and automated fluorescence imaging in combination with high content image analysis. In parallel, the cell viability is assessed using an alamar blue viability assay and the cytotoxicity using a lactate dehydrogenase dependent membrane integrity assay.IUF_NPC2a_radial glia_migration_72hr is one of 12 assay components measured from the IUF_NPC2-5 assay. The migration distance of radial glia at 72 hr is assessed in um from the edge of the sphere core to the edge of the migration area based on brightfield images of each well. […] Images are exported and the migration distance is measured manually in four directions using ImageJ. The mean of four measures per well is used as raw data input.Data from the IUF_NPC2a_radial_glia_migration_72hr component was analyzed at the endpoint IUF_NPC2a_radial_glia_migration_72hr in the positive analysis fitting direction relative to DMSO as the negative control and baseline of activity. […]
Culture protocol: After the cell expansion period the cells are cultured for up to four weeks in which they are passaged every week as described in 3.6. […] Therefore, half of the test condition solution (e.g. solvent control or compound dilution) is replaced by freshly prepared test condition solution.Test Method: Migration distance and cytotoxicity is determined after 72 hours based on brightfield images of each well. […]

[8] = IUF_NPC2b_neuronal_migration_120hr: Leibniz Research Institute for Environmental Medicine (IUF) 120-hour Neural Progenitor Cell Migration Assay for Neuron Migration (NPC2b) (AID 2284300)
In short: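 Neurons identified by TUBB3 immunostaining and Hoechst nuclei; migration distance measured automatically on fixed wells at 120 h, normalized to glia migration. Exposure spanned five days of differentiation in N2 medium, seven test concentrations.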

[9] = IUF_NPC3_neuronal_differentiation_120hr: Leibniz Research Institute for Environmental Medicine (IUF) 120-hour Neuronal Differentiation Assay (NPC3) (AID 2284301)
In short: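 Single 0.3 mm neurospheres from human fetal cortex were plated in differentiation medium containing test compound. Medium was half-replaced on day 3. After 120 h cells were fixed, immunostained and imaged, and neuronal fraction was scored against DMSO control.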

[10] = IUF_NPC2a_radial_glia_migration_120hr: Leibniz Research Institute for Environmental Medicine (IUF) 120-hour Neural Progenitor Cell Migration Assay for Radial Glia Migration (NPC2a) (AID 2284298)
In short: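 In this multiplexed test, fetal hNPC spheres migrate radially on poly-D-lysine/laminin in N2 medium (37C, 5% CO2, pH 7.2-7.6) under continuous compound exposure over five days. Migration is scored at 120 h from automated Hoechst nuclear imaging.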

Measured: AC50

Chain of E-selectin (Homo sapiens) (P16581 whole entry, looked up): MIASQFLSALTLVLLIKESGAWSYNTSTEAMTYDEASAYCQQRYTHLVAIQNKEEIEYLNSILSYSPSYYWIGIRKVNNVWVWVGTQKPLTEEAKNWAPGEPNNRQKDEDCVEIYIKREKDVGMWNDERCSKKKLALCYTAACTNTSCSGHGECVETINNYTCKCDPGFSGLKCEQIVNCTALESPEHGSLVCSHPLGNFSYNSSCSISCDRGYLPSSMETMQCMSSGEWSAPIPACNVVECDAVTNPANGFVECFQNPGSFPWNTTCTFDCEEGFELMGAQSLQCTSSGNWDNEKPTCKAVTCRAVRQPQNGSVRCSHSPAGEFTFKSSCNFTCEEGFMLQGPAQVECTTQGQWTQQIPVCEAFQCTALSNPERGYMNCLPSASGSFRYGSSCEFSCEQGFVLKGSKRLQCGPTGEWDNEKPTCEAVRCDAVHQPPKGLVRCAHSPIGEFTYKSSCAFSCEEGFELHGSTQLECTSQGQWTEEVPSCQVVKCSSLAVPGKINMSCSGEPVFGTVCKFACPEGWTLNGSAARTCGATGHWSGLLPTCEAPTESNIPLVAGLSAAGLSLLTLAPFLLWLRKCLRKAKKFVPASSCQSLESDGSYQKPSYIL

O=C(Cl)C(F)(F)C(F)(F)C(F)(F)C(=O)Cl
inactive: [1] | [2] | [3] | [4] | [5]

CCCC(CCC)C(=O)O
active: [7] 1330 µM | [9] 2200 µM
inactive: [6] | [8]

FC(F)(F)COC(OCC(F)(F)F)OCC(F)(F)F
inactive: [1] | [2] | [3] | [4] | [5]

O=S(=O)(O)CCC(F)(F)C(F)(F)C(F)(F)C(F)(F)C(F)(F)C(F)(F)F
active: [5] 0.227 µM
inactive: [1] | [2] | [3] | [4] | [5]

FC(F)C(F)(F)COCC1CO1 (stereo not given)
inactive: [1] | [2] | [3] | [4] | [5]

FC(F)(F)C(F)(F)C(F)(F)C(F)(F)C(F)(F)C(F)(F)I
inactive: [1] | [2] | [3] | [4] | [5]

OCCC(F)(F)C(F)(F)C(F)(F)C(F)(F)F
inactive: [1] | [2] | [3] | [4] | [5]

OC(O)(C(F)C(O)(O)C(F)(F)F)C(F)(F)F
inactive: [1] | [2] | [3] | [5]
active: [4] 25 µM and 22.2 µM

NCC(F)(F)C(F)(F)C(F)(F)C(F)(F)F
inactive: [1] | [2] | [3] | [4] | [5]

Cn1cc[nH]c1=S
inactive: [6] | [10] | [7] | [8] | [9]

Nc1ccn([C@@H]2O[C@H](CO)[C@@H](O)[C@@H]2O)c(=O)n1
active: [9] 0.0137 µM
inactive: [6] | [10] | [7] | [8]

C[Si](C)(C)C(F)(F)C(F)(F)C(F)(F)F
inactive: [1] | [2] | [3] | [4] | [5]

FC(F)=C(F)C(F)(F)C(F)(F)C(F)(F)C(F)(F)C(F)(F)C(F)(F)F
inactive: [1] | [2] | [3] | [4] | [5]
